The campaign covered roughly 30,000 compounds. About 190 (0.63%) were called active. This is one part of a sample in which actives are shown more often than they occur. Cut-off read from the data, not from the text of the source: active = viability loss activity score above about 50%; inconclusive = no clear call, values can overlap the other calls; inactive = below about 35%.
Experiment: cytotoxicity in HRASV12-transformed BJ fibroblasts – cell-based, luminescence, CellTiterGlo ATP, primary screen (AID 2275);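 note: higher score means fewer live cells and less ATP luminescence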
Conditions: BJeLR fibroblasts viability, 48 h, active compounds read high, concentration not given here; HRASV12, hTERT and SV40 LT/ST transformed unless noted

| Compound | viability loss activity score |
| --- | --- |
| CN1C2C=C(N(C(=O)c3ccc(Cl)cc3)c3ccccc3)CC1CC2 (stereo not given) | 0.717% (inactive) |
| CC(C)(c1ccccc1)c1ccc(O)cc1 | 0.81% (inactive) |
| CNC(=O)N(C)c1nnc(C(C)(C)C)s1 | -2.35% [setting not given] (inactive) |
| CCN(CC)C(=O)c1ccc(N(Cc2ccccc2Cl)S(C)(=O)=O)cc1 | 5.52% (inactive) |
| Fc1ccc(CNC2=NCCS2)cc1 | 2.3% (inactive) |
| CC(=O)Nc1nc(C)c(Oc2ccccc2)c(OC(=O)N(C)C)n1 | -1.11% (inactive) |
| CCOC(=O)[C@@H]1[C@@H]2NC(=O)N[C@@]1(C)Oc1ccccc12 | -1.85% [setting not given] (inactive) |
| c1ccc2c(c1)[I+]c1ccccc1-2 | 73.2% (active) |
| C[C@H]1CCC/C=C/C2C[C@H](O)C[C@H]2[C@H](O)/C=C\C(=O)O1 (stereo not given in full) | 74.4% (active) |
| COC1=C[C@@H]2[C@@H]3Cc4ccc(OC)c(O)c4[C@]2(CCN3C)CC1=O | 1.23% [setting not given] (inactive) |
| CC1N=C(c2ccccc2)c2ccccc2N(CCCOc2ccc(F)cc2)C1=O (stereo not given) | -3.72% (inactive) |
| C[C@H]1O[C@@H](O[C@H]2CC[C@]3(CO)C4CC[C@]5(C)[C@@H](C6=CC(=O)OC6)CC[C@]5(O)[C@@H]4CC[C@H]3C2)[C@H](O)[C@H](O)[C@@H]1O[C@@H]1O[C@H](CO)[C@@H](O)[C@H](O)[C@H]1O (stereo not given in full) | 109% (active) |
| CN1CC=C(c2noc(CCC(=O)Nc3ccc(F)cc3F)n2)CC1 | 2.02% (inactive) |
| CN[C@@H]1C[C@H]2O[C@@](C)([C@@H]1OC)n1c3ccccc3c3c4c(c5c6ccccc6n2c5c31)C(=O)NC4 | 127% (active) |
| Cc1ccc(CSc2nnc(OC(=O)N(C)C)n2-c2cccc(Cl)c2)cc1 | 5.26% (inactive) |
| CC(C)[C@@]1(NC(=O)[C@@H]2CC3c4cccc5[nH]cc(c45)C[C@H]3N(C)C2)O[C@@]2(O)[C@@H]3CCCN3C(=O)[C@H](Cc3ccccc3)N2C1=O (stereo not given in full) | -5.08% (inactive) |
| CC(C)c1ccc2c(c1O)CC[C@H]1C3=C(CC[C@]21C)C(=O)OC3 | 4.52% (inactive) |
| CCCCCCCCCCCCCC(=O)O[C@@H]1[C@@H](C)[C@@]2(O)[C@@H](C=C(CO)C[C@]3(O)C(=O)C(C)=C[C@@H]23)[C@@H]2C(C)(C)[C@]12OC(C)=O | 4.17% (inactive) |
| O=C(O)C1C2CCC(O2)C1C(=O)N1CCN(C/C=C/c2ccccc2)CC1 (stereo not given) | 8.76% (inactive) |
| Fc1cccc(NC2=NCCS2)c1 | 7.57% (inactive) |
